The source made the active and inactive calls. How the source made its calls: active means hit-call score of the fitted dose curve at least 0.9, where 1 is the maximum; inactive means score below 0.9.
Legend:
[1] = ATG_GLI_CIS: Attagene CIS-FACTORIAL HepG2 Assay for human Zinc Finger Protein GLI1 (AID 2282945); conditions: HepG2, Attagene cis-factorial reporter mRNA, GLI element; actives raise or lower the signal
How it was run: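 HepG2 cells transiently transfected with cis-promoter multiplexed reporter units report endogenous transcription factor activity. After 24 h chemical exposure, reporter mRNA was quantified by RT-PCR, 6-FAM labelling, HpaI digestion and capillary electrophoresis, with bidirectional fitting against DMSO.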

[2] = target: Bile acid receptor (Homo sapiens) (UniProt Q96RI1); assay: ATG_IR1_CIS: Attagene CIS-FACTORIAL HepG2 Assay for human Nuclear Receptor Subfamily 1 Group H Member 4 (NR1H4), IR1 submotif (AID 2282946); conditions: IR1 reporter transcription, actives raise or lower the signal
How it was run: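 Transient MRTU transfection, HepG2; 24 h dosing; RNA → RT-PCR → 6-FAM primer extension → HpaI digest → capillary electrophoresis fluorescence. Gain/loss of signal fitted relative to DMSO.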

[3] = ATG_GRE_CIS: Attagene CIS-FACTORIAL HepG2 Assay for human Glucocorticoid Response Elements (GRE) (AID 2282947); conditions: HepG2 GRE cis-reporter, Attagene multiplex mRNA; actives raise or lower the signal
How it was run: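 HepG2 cells transiently transfected with multiple cis-promoter reporter units measure endogenous TF activity; 24 h compound exposure. Reporter mRNA quantified by RT-PCR, FAM labelling, HpaI digestion and capillary electrophoresis; bidirectional fit vs DMSO baseline.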

[4] = ATG_ISRE_CIS: Attagene CIS-FACTORIAL HepG2 Assay for human Interferon Regulatory Factor 1 (IRF1) binding to an Interferon-Stimulated Response Element (ISRE) (AID 2282948); conditions: HepG2 ISRE cis-reporter (Attagene), mRNA transcription readout; actives raise or lower the signal
How it was run: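 Transiently transfected HepG2 cells carrying cis-element reporter units, dosed 24 hours. Reporter mRNA quantified by RT-PCR, fluorescent primer extension, HpaI digestion and capillary electrophoresis. Bidirectional fitting relative to DMSO.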

[5] = ATG_M_32_CIS: Attagene CIS-FACTORIAL HepG2 Assay for M32 Transcription Factor (Internal Marker) (AID 2282949); conditions: HepG2 Attagene cis-factorial M32 reporter, mRNA; actives raise or lower the signal;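 further: background control marker of the multiplexed CIS panel rather than a real target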
How it was run: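 Following 24 h chemical exposure of HepG2 cells transiently expressing cis-promoter reporter constructs, reporter transcript levels were determined by RT-PCR with fluorescent labelling and capillary electrophoresis, then fitted bidirectionally against DMSO.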

[6] = ATG_M_06_CIS: Attagene CIS-FACTORIAL HepG2 Assay for M06 Transcription Factor (Internal Marker) (AID 2282950); conditions: HepG2 Attagene CIS-FACTORIAL M06 internal marker reporter; actives raise or lower the signal
How it was run: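 Steps: transfect HepG2 with multiplexed cis-element reporter constructs; dose chemical 24 h; extract RNA with DNase treatment; reverse-transcribe, PCR-amplify, 6-FAM label, HpaI digest; separate fragments by capillary electrophoresis. Activity fitted both directions versus DMSO.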

[7] = target: Hypoxia-inducible factor 1-alpha (Homo sapiens) (UniProt Q16665); assay: ATG_HIF1a_CIS: Attagene CIS-FACTORIAL HepG2 Assay for human Hypoxia Inducible Factor 1 (HIF1A) (AID 2282951); conditions: HepG2 Attagene cis-factorial HIF1a reporter transcription; actives raise or lower the signal
How it was run: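 HepG2, transient cis-reporter library, 24 h dosing. RNA → RT (oligo dT) → PCR → 6-FAM primer extension → HpaI → CE. Bidirectional curve fit vs DMSO.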

[8] = target: Hepatocyte nuclear factor 6 (Homo sapiens) (UniProt Q9UBC0); assay: ATG_HNF6_CIS: Attagene CIS-FACTORIAL HepG2 Assay for human Hepatocyte Nuclear Factor 6 (HNF6) (AID 2282952); conditions: HepG2 Attagene cis-factorial HNF6 reporter transcription; actives raise or lower the signal
How it was run: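 Multiplexed mRNA reporter assay in transfected HepG2; 24 h dosing; RT-PCR plus capillary electrophoresis fluorescence; DMSO-referenced bidirectional curve fitting.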

[9] = target: Heat shock factor protein 1 (Homo sapiens) (UniProt Q00613); assay: ATG_HSE_CIS: Attagene CIS-FACTORIAL HepG2 Assay for human Heat Shock Transcription Factor 1 (HSE) (AID 2282953); conditions: HepG2 HSE cis-reporter, Attagene RNA transcription; actives raise or lower the signal
How it was run: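 Cells were transfected with cis-element-driven reporter constructs, dosed for 24 h, then total RNA was reverse-transcribed and reporter cDNA amplified, FAM-labelled and digested with HpaI. Fragments were resolved by capillary electrophoresis; gain or loss was fitted against DMSO.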

[10] = ATG_MRE_CIS: Attagene CIS-FACTORIAL HepG2 Assay for human Metal Responsive Element (MRE) (AID 2282954); conditions: HepG2 MRE cis-reporter transcription, Attagene multiplex; actives raise or lower the signal
How it was run: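 HepG2 cells transiently transfected with multiple cis-element reporter units measure endogenous MTF1-driven transcription. After 24 h compound exposure, reporter mRNA is quantified by RT-PCR with 6-FAM labelling, HpaI digestion and capillary electrophoresis; bidirectional fits versus DMSO.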

[11] = ATG_PBREM_CIS: Attagene CIS-FACTORIAL HepG2 Assay for human Phenobarbital-responsive Enhancer Module (PBREM) (AID 2282955); conditions: HepG2 PBREM cis-reporter, Attagene multiplexed transcription; actives raise or lower the signal
How it was run: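 HepG2, transient MRTU transfection, 24 h dosing; RNA → oligo(dT) RT → PCR → 6-FAM extension → HpaI → CE. Bidirectional fit vs DMSO.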

[12] = target: Paired box protein Pax-6 (Homo sapiens) (UniProt P26367); assay: ATG_Pax6_CIS: Attagene CIS-FACTORIAL HepG2 Assay for human Paired Box 6 (PAX6) (AID 2282956); conditions: HepG2 CIS-FACTORIAL PAX6 reporter transcription, RNA readout; actives raise or lower the signal
How it was run: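 HepG2 cells transiently transfected with cis-promoter-driven multiplexed reporter units sensing endogenous transcription factor activity; 24 h chemical exposure. Reporter mRNA quantified by RT-PCR, 6-FAM labelling, HpaI digestion and capillary electrophoresis; bidirectional fit versus DMSO baseline.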

[13] = ATG_PXRE_CIS: Attagene CIS-FACTORIAL HepG2 Assay for human Pregnane X Receptor Element (PXRE) (AID 2282957); conditions: HepG2 Attagene CIS-FACTORIAL PXRE reporter, mRNA; actives raise or lower the signal
How it was run: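 Cells: HepG2, transiently transfected reporter units under cis promoter control. Exposure: 24 h. Detection: reporter mRNA via RT-PCR/CE fluorescence; bidirectional fitting, DMSO-referenced.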

[14] = ATG_PPRE_CIS: Attagene CIS-FACTORIAL HepG2 Assay for human Peroxisome Proliferator-activated Response Element (PPRE) (AID 2282958); conditions: HepG2 PPRE cis-element reporter, Attagene transcription factor profiling; actives raise or lower the signal
How it was run: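 Transcript-level reporter induction in transfected HepG2 cells after 24 h chemical exposure, quantified by fluorescence from RT-PCR products separated by capillary electrophoresis.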

[15] = ATG_Sox_CIS: Attagene CIS-FACTORIAL HepG2 Assay for human SRY-box transcription factor (SOX) (AID 2282960); conditions: HepG2 Attagene cis-factorial SOX reporter, mRNA; actives raise or lower the signal
How it was run: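 Cells were transfected with reporter constructs under cis-regulatory promoters, then exposed to chemicals for 24 h. Reporter transcripts were quantified by fluorescence after RT-PCR and capillary electrophoresis; activity was fitted in both directions against DMSO.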

[16] = target: Transcription factor Sp1 (Homo sapiens) (UniProt P08047); assay: ATG_Sp1_CIS: Attagene CIS-FACTORIAL HepG2 Assay for human Specificity Protein 1 (Sp1) (AID 2282961); conditions: HepG2 Sp1 cis-reporter transcription, actives raise or lower the signal
How it was run: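 Measures mRNA induction of an Sp1-linked reporter in HepG2 cells 24 h post-dosing. Multiplexed reporters read by RT-PCR and capillary electrophoresis; DMSO serves as negative control and baseline.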

[17] = ATG_SREBP_CIS: Attagene CIS-FACTORIAL HepG2 Assay for human Sterol Regulatory Element Binding (SREBP) (AID 2282962); conditions: HepG2 Attagene cis-factorial SREBP reporter, mRNA; actives raise or lower the signal
How it was run: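 HepG2 cells transiently transfected with multiplexed cis-promoter reporter units sensing endogenous transcription factors; reporter mRNA measured 24 h after dosing by RT-PCR, 6-FAM labeling, HpaI digestion and capillary electrophoresis. Bidirectional fit versus DMSO.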

[18] = ATG_TA_CIS: Attagene CIS-FACTORIAL HepG2 Assay for human TA Basal Promoter (AID 2282964); conditions: HepG2 Attagene CIS-factorial TA basal promoter reporter; actives raise or lower the signal
How it was run: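 Steps: transfect HepG2 with MRTUs; dose 24 h; isolate RNA, DNase-treat, reverse-transcribe; PCR and FAM-label reporter cDNA; digest with HpaI 2h at 37 C; run capillary electrophoresis. Activity fitted both directions against DMSO.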

[19] = target: Signal transducer and activator of transcription 3 (Homo sapiens) (UniProt P40763); assay: ATG_STAT3_CIS: Attagene CIS-FACTORIAL HepG2 Assay for human Signal Transducer and Activator of Transcription 3 (STAT3) (AID 2282963); conditions: HepG2, Attagene cis-factorial STAT3 reporter transcription; actives raise or lower the signal
How it was run: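 HepG2 cells transiently transfected with cis-element-driven multiple reporter transcription units; after 24 h chemical exposure, reporter mRNA measured by RT-PCR, 6-FAM primer-extension labelling, HpaI digestion and capillary electrophoresis. Bidirectional fitting versus DMSO baseline.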

[20] = ATG_RORE_CIS: Attagene CIS-FACTORIAL HepG2 Assay for human RAR-related Orphan Receptor Element (RORE) (AID 2282959); conditions: HepG2 Attagene cis-factorial RORE reporter, mRNA; actives raise or lower the signal
How it was run: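 Multiplexed reporter assay measuring mRNA induction from a cis promoter element in transiently transfected HepG2 cells after 24 h treatment. Detection via RT-PCR and capillary electrophoresis fluorescence; DMSO serves as baseline.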

Measured: AC50

Chain of Transcription factor Sp1 (Homo sapiens) (P08047 whole entry, looked up): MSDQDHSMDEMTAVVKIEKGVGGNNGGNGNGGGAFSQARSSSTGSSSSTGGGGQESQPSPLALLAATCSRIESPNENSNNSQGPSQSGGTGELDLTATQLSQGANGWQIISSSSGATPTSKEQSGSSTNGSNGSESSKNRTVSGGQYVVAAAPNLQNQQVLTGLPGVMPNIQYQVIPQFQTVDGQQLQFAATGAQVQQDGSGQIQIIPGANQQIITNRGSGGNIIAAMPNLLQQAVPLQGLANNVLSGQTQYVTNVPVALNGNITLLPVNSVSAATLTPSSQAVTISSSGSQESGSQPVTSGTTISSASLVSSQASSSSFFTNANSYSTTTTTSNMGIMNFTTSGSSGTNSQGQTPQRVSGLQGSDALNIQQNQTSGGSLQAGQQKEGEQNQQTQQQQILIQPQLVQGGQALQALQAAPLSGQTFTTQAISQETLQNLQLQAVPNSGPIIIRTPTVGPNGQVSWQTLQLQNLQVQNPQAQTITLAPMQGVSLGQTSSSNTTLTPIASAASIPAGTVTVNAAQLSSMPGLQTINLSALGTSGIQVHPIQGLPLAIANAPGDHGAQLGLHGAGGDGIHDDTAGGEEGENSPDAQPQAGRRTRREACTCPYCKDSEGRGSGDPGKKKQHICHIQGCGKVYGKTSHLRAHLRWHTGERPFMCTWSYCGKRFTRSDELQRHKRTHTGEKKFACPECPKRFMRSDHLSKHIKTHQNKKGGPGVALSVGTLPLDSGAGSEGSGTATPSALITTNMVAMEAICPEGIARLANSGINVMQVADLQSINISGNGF
Chain of Heat shock factor protein 1 (Homo sapiens) (Q00613 whole entry, looked up, the tested form may be a part): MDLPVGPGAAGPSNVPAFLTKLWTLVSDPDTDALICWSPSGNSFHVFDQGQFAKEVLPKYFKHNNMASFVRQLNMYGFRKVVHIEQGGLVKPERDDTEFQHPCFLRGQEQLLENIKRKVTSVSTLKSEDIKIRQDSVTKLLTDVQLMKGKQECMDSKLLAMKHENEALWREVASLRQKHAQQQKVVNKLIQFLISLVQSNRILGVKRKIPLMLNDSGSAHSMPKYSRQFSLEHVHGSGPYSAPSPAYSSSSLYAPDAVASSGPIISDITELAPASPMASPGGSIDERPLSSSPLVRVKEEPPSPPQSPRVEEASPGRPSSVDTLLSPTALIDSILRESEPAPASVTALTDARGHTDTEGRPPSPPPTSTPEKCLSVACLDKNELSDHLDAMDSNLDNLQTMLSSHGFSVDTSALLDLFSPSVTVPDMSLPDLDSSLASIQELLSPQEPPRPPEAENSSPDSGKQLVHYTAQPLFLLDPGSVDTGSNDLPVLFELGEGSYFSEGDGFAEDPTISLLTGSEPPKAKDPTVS
Chain of Hypoxia-inducible factor 1-alpha (Homo sapiens) (Q16665 whole entry, looked up): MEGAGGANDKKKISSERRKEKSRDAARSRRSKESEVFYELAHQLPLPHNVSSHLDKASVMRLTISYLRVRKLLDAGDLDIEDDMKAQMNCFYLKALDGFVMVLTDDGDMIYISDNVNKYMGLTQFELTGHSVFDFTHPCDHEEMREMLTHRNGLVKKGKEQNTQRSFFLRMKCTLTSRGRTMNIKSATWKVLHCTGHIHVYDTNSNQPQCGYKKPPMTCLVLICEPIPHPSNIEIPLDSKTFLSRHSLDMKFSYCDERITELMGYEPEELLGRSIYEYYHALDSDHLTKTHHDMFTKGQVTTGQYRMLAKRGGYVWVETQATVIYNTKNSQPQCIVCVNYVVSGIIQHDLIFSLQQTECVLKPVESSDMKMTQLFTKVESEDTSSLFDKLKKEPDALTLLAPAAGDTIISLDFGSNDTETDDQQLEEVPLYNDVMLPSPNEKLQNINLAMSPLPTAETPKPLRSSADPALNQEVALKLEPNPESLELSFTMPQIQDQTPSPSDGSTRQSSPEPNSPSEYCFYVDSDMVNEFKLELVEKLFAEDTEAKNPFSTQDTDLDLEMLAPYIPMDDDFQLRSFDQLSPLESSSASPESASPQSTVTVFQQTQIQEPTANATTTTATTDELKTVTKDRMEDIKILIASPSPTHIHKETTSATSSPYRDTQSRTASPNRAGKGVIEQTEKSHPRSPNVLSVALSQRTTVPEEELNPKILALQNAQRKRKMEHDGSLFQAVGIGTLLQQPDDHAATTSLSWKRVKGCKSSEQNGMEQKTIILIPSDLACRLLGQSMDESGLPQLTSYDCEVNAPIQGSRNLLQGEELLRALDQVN
Chain of Signal transducer and activator of transcription 3 (Homo sapiens) (P40763 whole entry, looked up): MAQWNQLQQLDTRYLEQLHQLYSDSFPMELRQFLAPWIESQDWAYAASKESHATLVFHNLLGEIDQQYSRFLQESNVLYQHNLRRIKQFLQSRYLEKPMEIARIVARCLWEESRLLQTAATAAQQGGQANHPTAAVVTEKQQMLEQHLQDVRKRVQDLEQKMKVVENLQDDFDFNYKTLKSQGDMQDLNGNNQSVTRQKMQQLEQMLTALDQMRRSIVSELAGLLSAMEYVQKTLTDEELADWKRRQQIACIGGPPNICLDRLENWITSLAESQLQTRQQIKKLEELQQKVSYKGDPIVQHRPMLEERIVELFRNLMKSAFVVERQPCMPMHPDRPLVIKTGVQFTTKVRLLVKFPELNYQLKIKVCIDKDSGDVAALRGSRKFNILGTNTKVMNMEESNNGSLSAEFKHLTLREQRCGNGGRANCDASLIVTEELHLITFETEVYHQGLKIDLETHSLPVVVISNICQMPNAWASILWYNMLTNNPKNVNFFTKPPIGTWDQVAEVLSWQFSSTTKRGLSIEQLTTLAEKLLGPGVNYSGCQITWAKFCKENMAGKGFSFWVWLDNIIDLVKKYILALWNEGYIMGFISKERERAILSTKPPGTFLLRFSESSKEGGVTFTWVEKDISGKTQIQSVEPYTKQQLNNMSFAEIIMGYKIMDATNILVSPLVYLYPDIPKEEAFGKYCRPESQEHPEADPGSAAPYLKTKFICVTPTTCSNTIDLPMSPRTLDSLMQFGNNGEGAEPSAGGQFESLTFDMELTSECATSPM
Chain of Bile acid receptor (Homo sapiens) (Q96RI1 whole entry, looked up): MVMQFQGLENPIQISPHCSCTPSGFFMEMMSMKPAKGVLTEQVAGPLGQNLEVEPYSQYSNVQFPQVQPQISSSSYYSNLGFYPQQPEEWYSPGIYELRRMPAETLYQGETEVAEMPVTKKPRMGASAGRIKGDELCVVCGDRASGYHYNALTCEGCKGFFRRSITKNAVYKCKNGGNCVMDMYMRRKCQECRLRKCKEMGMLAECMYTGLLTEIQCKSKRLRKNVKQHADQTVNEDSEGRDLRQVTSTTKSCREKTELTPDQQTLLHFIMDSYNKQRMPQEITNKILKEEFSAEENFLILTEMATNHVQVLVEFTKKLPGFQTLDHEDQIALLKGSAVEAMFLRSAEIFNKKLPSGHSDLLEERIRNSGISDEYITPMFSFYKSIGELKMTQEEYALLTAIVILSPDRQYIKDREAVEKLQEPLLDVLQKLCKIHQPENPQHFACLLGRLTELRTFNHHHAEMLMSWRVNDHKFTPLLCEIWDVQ
Chain of Hepatocyte nuclear factor 6 (Homo sapiens) (Q9UBC0 whole entry, looked up): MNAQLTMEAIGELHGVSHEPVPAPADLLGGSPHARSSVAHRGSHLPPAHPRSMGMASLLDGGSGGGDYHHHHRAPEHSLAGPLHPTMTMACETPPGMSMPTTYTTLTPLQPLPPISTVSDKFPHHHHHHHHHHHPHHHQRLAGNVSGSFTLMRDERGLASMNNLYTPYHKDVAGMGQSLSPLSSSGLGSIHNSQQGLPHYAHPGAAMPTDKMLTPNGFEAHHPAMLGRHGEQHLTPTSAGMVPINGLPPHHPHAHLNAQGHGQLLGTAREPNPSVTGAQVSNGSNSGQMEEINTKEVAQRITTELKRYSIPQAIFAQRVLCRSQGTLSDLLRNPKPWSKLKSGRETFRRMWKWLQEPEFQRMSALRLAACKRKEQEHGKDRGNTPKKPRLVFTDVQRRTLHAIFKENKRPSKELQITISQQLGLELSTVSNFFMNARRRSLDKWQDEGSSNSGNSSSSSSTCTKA
Chain of Paired box protein Pax-6 (Homo sapiens) (P26367 whole entry, looked up): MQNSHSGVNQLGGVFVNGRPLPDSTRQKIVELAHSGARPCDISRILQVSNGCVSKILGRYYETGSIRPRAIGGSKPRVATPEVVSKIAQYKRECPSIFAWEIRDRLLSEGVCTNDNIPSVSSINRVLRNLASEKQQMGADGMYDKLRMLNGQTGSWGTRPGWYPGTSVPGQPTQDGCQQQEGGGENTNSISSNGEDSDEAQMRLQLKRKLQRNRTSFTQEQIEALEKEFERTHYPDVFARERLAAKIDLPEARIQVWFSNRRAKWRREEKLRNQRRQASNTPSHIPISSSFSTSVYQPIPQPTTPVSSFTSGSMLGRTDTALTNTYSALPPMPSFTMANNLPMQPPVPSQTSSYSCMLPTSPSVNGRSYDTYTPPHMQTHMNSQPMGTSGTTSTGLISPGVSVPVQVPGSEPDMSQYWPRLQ

O=C(O)c1cc(O)c2ccccc2c1O
active: [1] 33.4 µM | [2] 33.4 µM | [3] 21.8 µM | [7] 48.9 µM | [13] 0.944 µM | [18] 60.2 µM
not listed: [19] | [20]
inactive: all other assays above

CCC1(C)C(=O)N(Cl)C(=O)N1Cl (configuration not stated)
active: [4] 49.4 µM | [9] 52.1 µM | [10] 61.4 µM | [12] 49.8 µM | [13] 58.6 µM | [15] 37.9 µM
not listed: [20]
inactive: all other assays above

COc1ccc(C(=O)/C(Br)=C\C(=O)O)cc1
active: [4] 57.2 µM | [7] 56.1 µM | [9] 174 µM | [10] 55.5 µM | [12] 57.1 µM | [20] 32.5 µM | [16] 59 µM
not listed: [14] | [19]
inactive: all other assays above

CC1=C(O)C(=O)C(C)O1 (configuration not stated)
not listed: [14] | [17]
inactive: all other assays above

C[N+](C)(C)CCCNS(=O)(=O)C(F)(F)C(F)(F)C(F)(F)C(F)(F)C(F)(F)C(F)(F)C(F)(F)C(F)(F)F
active: [13] 41.7 µM
not listed: [14] | [17] | [20]
inactive: all other assays above

CCCCCCCCC(CO)CCCCCC (configuration not stated)
active: [3] 126 µM | [8] 172 µM | [10] 158 µM | [11] 166 µM | [19] 133 µM
not listed: [14] | [17]
inactive: all other assays above

CCCCNC(=S)NCCCC
active: [13] 38 µM
not listed: [14]
inactive: all other assays above
